Reference: PubChem BioAssay AID2384 (Southern Research Specialized Biocontainment Screening …, 2010)
The campaign covered roughly 2,300 compounds. About 1,100 (48%) were called active. No rule for the calls is given here. The set was probably picked from earlier hits. The list shows a part of the results. Potency and affinity values are given separately.

Experiment: inhibitors in S. typhi counter-screen strain, dose response, counter-screen for PhoP regulon inhibitor project, fluorescence, 4 h (AID 2384)
Settings: S. typhi GFP reporter counter-screen; series mostly up to 150 µM; inhibition: at the top concentration

Compound	inhibition
CC1(C)CC(N2CCN(c3ccccc3)CC2)=CC(=[N+]2CCCC2)C1	-5.38% (inactive)
CC1CCC[C@H](O)CCCCCc2cc(O)cc(O)c2C(=O)O1 (stereo partly specified)	6.87% (inactive)
CC1=C(C#N)CCC(=O)N1Cc1c(C)cc(C)cc1C	-4.03% (inactive)
Nn1cnnc1N/N=C\c1ccc(-c2ccccc2[N+](=O)[O-])o1	5.18% (inactive)
O=[N+]([O-])c1ccc(/C=N/NC(=S)Nc2ccc(Cl)cc2Cl)s1	35.1% (inactive)
COc1ccc(CNC(=O)CCC(=O)N2C[C@H]3C[C@H](C2)c2cccc(=O)n2C3)cc1	13% (inactive)
Cc1cc(NS(=O)(=O)c2ccc(NC(=O)C(C)Oc3ccc4c(C)cc(=O)oc4c3)cc2)no1 (stereo unspecified)	15.6% (inactive)
COc1cc(OC)nc(NC(=O)C(C)C)n1	-27% (inactive)
CCNc1nc(N)nc(Oc2ccc(OCCOc3ccc(Cl)cc3Cl)nn2)n1	-7.02% (inactive)
COc1cc(/C=C/C(=O)O)cc2c1OCCO2	1.36% (inactive)
CCCC(CCC)C(=O)NCCN1CCOCC1	9.01% (inactive)
CCn1nccc1C(=O)Nc1cc(Cl)cc(Cl)c1	16.1% (inactive)
CCOC(=O)/C=C1/N(C)c2ccccc2C1(C)C	-0.1% (inactive)
O=Cc1ccc(O)cc1O	12.6% (inactive)
CCCOc1ccc(-c2cn3ccccc3n2)cc1	27.4% (inactive)
Cc1ccc(-c2noc(CN3CCCCC3)n2)cc1	-23.5% (inactive)
Cc1ccc2nsnc2c1S(=O)(=O)NCc1ccc2c(c1)OCO2	-30.8% (inactive)
Cc1[nH]nc2c1C(c1ccc(-c3ccccc3C#N)o1)C(C#N)=C(N)O2 (stereo unspecified)	-6.53% (inactive)
COc1ccc(NC(=O)CN(C)S(=O)(=O)c2ccc(Cl)cc2)cc1Cl	-14.6% (inactive)
O=C(NCc1cccnc1)c1ccc(COc2ccc(Cl)cc2)cc1	-28.3% (inactive)
Cn1cc(S(=O)(=O)NCC2CCCO2)c(=O)n(C)c1=O (stereo unspecified)	19.2% (inactive)
C[C@]1(OC(=O)/C=C/c2ccccc2)C[C@@H](O)[C@]2(O)C=CO[C@@H](O[C@@H]3O[C@H](CO)[C@@H](O)[C@H](O)[C@H]3O)[C@@H]21	6.78% (inactive)
CC(=O)c1cccc(NC(=S)NNC(=O)c2ccco2)c1	21.6% (inactive)

Compound	inhibition
O=C(/C=C/c1ccco1)NC(=S)Nc1cccc(-c2nc3ccccc3o2)c1	-13.3% (inactive)
O=C(/C=C/c1ccccc1)NNC(=O)c1ccco1	-2.38% (inactive)
O=C(NC(=S)Nc1c(F)cc(F)cc1Br)c1ccc2c(c1)OCCO2	-19% (inactive)
COc1ccc(C(C(=O)Nc2ccc(C(C)C)cc2)N(Cc2ccco2)C(=O)CC2NC(=O)NC2=O)cc1 (stereo unspecified)	-0.89% (inactive)
Nc1nc(=S)c2[nH]cnc2[nH]1	32.3% (inactive)
COc1ccc(C2C3=C(CC(C)(C)CC3=O)Nc3cc4c(cc32)OCO4)cc1 (stereo unspecified)	-48.3% (inactive)
O=C(CSc1ccccc1)N1CCC(N2CCC(C(=O)N3CCCC3)CC2)CC1	-12.2% (inactive)
C[C@@H](C(=O)NC1CCCC1)N1C(=O)N2CCc3c([nH]c4ccccc34)[C@@]2(C)C1=O	-17.4% (inactive)
CCOC(=O)c1cccc(NC(=O)C2CCC(CNc3c(N4CCOCC4)c(=O)c3=O)CC2)c1 (stereo unspecified)	-22.3% (inactive)
CCN1CCN(C2=C(NS(=O)(=O)c3ccc(Br)cc3)C(=O)c3ccccc3C2=O)CC1	17.3% (inactive)
CCc1ccc(C(=O)CC2(O)C(=O)N(CN3CCOCC3)c3ccccc32)cc1 (stereo unspecified)	13.2% (inactive)
O=C(c1cccs1)N1CCC(N2CCN(c3ccccc3)CC2)CC1	-17.6% (inactive)
CC(=O)C1=C(O)C(=O)N(CCN2CCOCC2)C1c1ccccc1 (stereo unspecified)	10.7% (inactive)
O=C(C[n+]1cn(C(F)F)c2ccccc21)c1ccc(Br)cc1	-14.8% (inactive)
CCN1CCN(c2cc(C)c3cc(NC(=S)N4CCN(c5ccccc5F)CC4)ccc3n2)CC1	35.7% (inactive)
COc1ccc(C(=O)N2CCN(C(=O)Cc3ccccc3)CC2)cc1OC	-1.09% (inactive)
Cn1c(=NC(=O)COc2ccccc2)sc2cccc(F)c21	0.24% (inactive)
Cc1cc(NC(=O)/C=C/C(=O)N(c2ccccc2C)C(C(=O)NC2CCCC2)c2ccc(F)cc2)no1 (stereo unspecified)	6.86% (inactive)
CC(=O)c1c(N2CCN(c3cccc(Cl)c3)CC2)nc(=S)n(-c2ccccc2)c1C	-38.1% (inactive)
O=C(Nc1ccc(Cl)cc1)N1CCOC12CCC1(CC2)OCCO1	7.84% (inactive)
CCc1cccc(NC(=O)CSC2=NS(=O)(=O)c3ccccc32)c1	7.63% (inactive)
CCOC(=O)c1ccc(NC(=O)CSC(=S)N2CCOCC2)cc1	-22.6% (inactive)
NC(=O)SCC(=O)Nc1ccc(Cl)c(Cl)c1	32% (inactive)

Compound	inhibition
O=C(Cc1ccccc1)NCC(=O)Nc1cccc(Cl)c1	6.95% (inactive)
O=C(COc1ccc(Cl)cc1)Nc1cccc(-c2ccc3nncn3n2)c1	-14.3% (inactive)
Cc1cnc(C(=O)OCC(=O)Nc2cccc(Cl)c2)cn1	0.83% (inactive)
Cc1ccc(NC(=O)c2cc(NC(=O)CCCC(=O)O)ccc2Cl)cc1Cl	-19.6% (inactive)
O=C(Cn1nc(Cc2ccncc2)c2ccccc2c1=O)Nc1cccnc1Cl	2.79% (inactive)
CCCN(C(=O)CSc1nc2ccccc2n1CC)C1CCS(=O)(=O)C1 (stereo unspecified)	28.5% (inactive)
O=C(Nc1ccc2c(c1)OCCO2)C1CCCN1C(=O)Nc1ccc(F)cc1 (stereo unspecified)	-2.19% (inactive)
c1cnc2nc(-c3ccc4c(c3)OCO4)cn2c1	-13.7% (inactive)
Clc1ccc(Cn2cccc2C2=NCCO2)cc1	-22.6% (inactive)
COc1ccc(-c2nnc(SC(C)C(=O)Nc3nccs3)n2Cc2ccccc2)cc1OC (stereo unspecified)	-3.63% (inactive)
CN(C)C(=O)CSc1nnc(Cc2ccc([N+](=O)[O-])cc2)o1	-7.9% (inactive)
COc1ccc(N(CC(=O)N2c3ccccc3CC2C)S(=O)(=O)c2c(C)noc2C)cc1 (stereo unspecified)	-2.81% (inactive)
Cc1oc(/N=C/c2ccc(O)cc2O)c(C#N)c1C	-15.2% (inactive)
O=C(N/N=C/c1ccc(O)cc1O)C(=O)N/N=C/c1ccc(O)cc1O	-70.2% (inactive)
Cc1ccc(/C=N/NC(=O)Cc2cccn2C)cc1	6.57% (inactive)
Cc1cc(Cl)ccc1OCC(=O)N/N=C/c1ccncc1	26% (inactive)
CCOC(=O)c1[nH]c2ccc(Cl)cc2c1NC(=O)c1nonc1C	-11.4% (inactive)
O=C(N/N=C/c1ccc(N2CCOCC2)cc1)c1ccc(O)cc1	20.5% (inactive)
CN(CC(=O)Nc1ccc(F)c(F)c1F)c1cnccn1	30.9% (inactive)
C[C@@H](NC(=O)[C@@H]1Cc2ccccc2CN1)C(=O)NCC1CCCO1 (stereo partly specified)	-13% (inactive)
CCCOc1ccc(C2C(C(=O)c3ccc(C)o3)=C(O)C(=O)N2CCCn2ccnc2)cc1 (stereo unspecified)	2.87% (inactive)
C=CCNc1nc(-c2ccccc2)nc(-n2ccnc2)n1	-14.9% (inactive)
c1ccc2c(c1)CCN(c1nc3ccccc3n3cnnc13)C2	-15.8% (inactive)

Compound	inhibition
CC1(NC(=O)NCCCCCCNC(=O)NC2(C)CCS(=O)(=O)C2)CCS(=O)(=O)C1 (stereo unspecified)	-10.2% (inactive)
O=c1c2ccccc2[nH]c2ccc(F)cc12	4.1% (inactive)
O=c1[nH]n(-c2ccccc2)c(=O)c2ccccc12	3.81% (inactive)
COc1ccc(N=Cc2c(O)n(CC3CCCO3)c(=O)[nH]c2=O)cc1 (stereo unspecified)	9.18% (inactive)
Cc1cccc(N2CCN(C(=O)C3CCN(c4nnc(-n5cccc5)s4)CC3)CC2C)c1 (stereo unspecified)	-25.6% (inactive)
Cc1nn(C)c(C)c1NC(=O)c1ccc(S(=O)(=O)N(C)C)cc1	4.22% (inactive)
COc1ccccc1Nc1cc(C(=O)NCc2cccnc2)c2ccccc2n1	-19.1% (inactive)
CC(C)(C)Nc1c2ccccc2nc2ccccc12	32.2% (inactive)
Cc1cc(-c2nc3ccccc3o2)c2ccccc2n1	0.36% (inactive)
CC(=O)c1sc2nc(=O)c(C)nn2c1C	-20.6% (inactive)
CCOC(=O)C(CC)Sc1ccc2nnc(-c3cccnc3)n2n1 (stereo unspecified)	-8.08% (inactive)
COC(=O)c1cc2oc(C)cc2n1CC(=O)Nc1ccc(C)c(C)c1	-13.2% (inactive)
CCn1c(-c2cccc(Br)c2)n[nH]c1=S	12.4% (inactive)
Cc1onc(-c2ccccc2Cl)c1C(=O)NNC(=O)C1CCN(Cc2ccccc2)CC1	-18.2% (inactive)
CCCNC(=O)C1CCN(c2ccc(S(=O)(=O)N3CCOCC3)cc2Cl)CC1	-33.2% (inactive)
COC(=O)CNC(=O)c1ccc(=O)oc1	-10% (inactive)
COc1ccc(Cl)cc1N(C)C(=O)CCNC(=O)Cn1cnc2ccccc2c1=O	11% (inactive)
O=C(NCC1CC1)Nc1cccs1	9.59% (inactive)
Oc1ccc(-c2nc3ncccn3c2Nc2ccc3c(c2)OCCO3)cc1	11.8% (inactive)
COc1ccccc1NC(=O)Cn1cnc2c(nnn2-c2ccc(C)cc2)c1=O	7.57% (inactive)
COc1ccccc1NC(=O)CN1CCN(c2ccccc2)CC1	-5.44% (inactive)
CCN(CC)CCN(C(=O)c1cccc([N+](=O)[O-])c1)c1nc2ccc(OC)cc2s1	39.5% (inactive)
COc1ccc2nc(NC(=O)Nc3ccccc3)sc2c1	-19.3% (inactive)

Compound	inhibition
O=C(N/N=C/c1ccc(-c2ccc(Br)cc2)o1)c1ccc2c(c1)OCO2	-16.7% (inactive)
Cc1nc(C)c(-c2ccc(SCc3ccccc3C)nn2)s1	-5.23% (inactive)
CCCC(=NCc1ccccc1)C1=C(O)C(C(=O)OC)C(C)(C)CC1=O (stereo unspecified)	7.33% (inactive)
Cc1noc(C)c1CCC(=O)N1CCCC(CCC(=O)NCc2ccc(F)c(F)c2)C1 (stereo unspecified)	-3.73% (inactive)
CC(C)CNC(CC(=O)O)c1ccccc1 (stereo unspecified)	1.77% (inactive)
CCc1c(C)n([O-])c2c([n+]1=O)CCCCC2	-29.8% (inactive)
COCc1cc(=O)n2[nH]c(C)nc2n1	15.9% (inactive)
O=C(CC1(O)C(=O)Nc2ccc(Br)cc21)c1ccc2c(c1)OCO2 (stereo unspecified)	-17.7% (inactive)
O=C(CN1C2=NCCN2c2ccccc21)c1ccco1	13% (inactive)
COc1ccc(NS(=O)(=O)c2cc(NC(=O)c3ccc(C)s3)ccc2N2CCOCC2)cc1	11.5% (inactive)
CCOc1ccc(-c2c[n+]3c(n2-c2ccccc2)CCCCC3)cc1	5.49% (inactive)
COc1ccc(C2C(C#N)=C(N)Oc3n[nH]c(C)c32)cc1CSc1ccccn1 (stereo unspecified)	30.4% (inactive)
CC(C)c1ccc2oc(=O)cc(CN3CCN(c4ccc(F)cc4)CC3)c2c1	-10.1% (inactive)
CCCCc1cc(=O)oc2cc(C)c(CN3CCCC3)c(O)c12	4.75% (inactive)
CCN(CC)CCOC(=O)c1ccc(N/C=C(/C#N)c2nc(-c3ccc(OC)c(OC)c3)cs2)cc1	-49.6% (inactive)
O=C(CSC1=NCCS1)Nc1nc2c(s1)CCCC2	-13.1% (inactive)
O=C(CSc1cccc2cccnc12)Nc1ccc(S(=O)(=O)N2CCOCC2)cc1	0.8% (inactive)
CC(=O)Nc1cc(-c2ccc(Cl)cc2)[nH]n1	14.5% (inactive)
CC(=O)c1c(C)nc(-c2cccc([N+](=O)[O-])c2)n1O	13.7% (inactive)
